Assay [1] in a line: compounds binding Alexa647 anti-His antibody – biochemical, small-molecule microarray, 635 nm fluorescence, artefact control for SMM control protein annotation, primary screen (AID 1128).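 Further: score merges feature fluorescence with signal-to-noise for each printed compound spot.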 To be noted: higher = more signal.
The subject of assay [2] is Human papillomavirus type 1a E7 protein (residues 1-88). Nature of the assay: HPV1a E7 small-molecule binders, primary screen, biochemical, small-molecule microarray, residues 1-88, 635 nm (AID 1129). The conditions noted are these: small-molecule microarray binding, fluorescence 635 nm; higher = more signal.
Assay [3] addresses Focal adhesion kinase 1 (Homo sapiens) (UniProt Q05397). Nature of the assay: PTK2 protein binding on printed compound slides – biochemical, small-molecule microarray, 635/667 nm fluorescence, BSA, DTT, primary screen (AID 1130).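 Further: composite of spot emission at 667 nm and signal to noise over triplicate slides.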 The conditions noted are these: 635 nm fluorescence, higher = more signal.
For assay [4], the system named is Fibrinogen (Alexa647-labelled). Nature of the assay: Alexa647-fibrinogen binding to printed small molecules – biochemical, small-molecule microarray, 635/667 nm fluorescence, artefact control for SMM control-protein annotation, profiling panel (AID 1131).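 Further: z-score merges 667 nm fluorescence with per-spot signal-to-noise over triplicate slides.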 To be noted: fibrinogen-A647 binding fluorescence, higher = more signal.
The target of assay [5] is Follistatin (Homo sapiens) (UniProt P19883). Nature of the assay: FST protein binding to printed compounds – biochemical, small-molecule microarray, 635/667 nm fluorescence, primary screen (AID 1132). The conditions noted are these: 635 nm fluorescence, higher = more signal.
Sequence of Follistatin (Homo sapiens) (P19883 whole entry, looked up): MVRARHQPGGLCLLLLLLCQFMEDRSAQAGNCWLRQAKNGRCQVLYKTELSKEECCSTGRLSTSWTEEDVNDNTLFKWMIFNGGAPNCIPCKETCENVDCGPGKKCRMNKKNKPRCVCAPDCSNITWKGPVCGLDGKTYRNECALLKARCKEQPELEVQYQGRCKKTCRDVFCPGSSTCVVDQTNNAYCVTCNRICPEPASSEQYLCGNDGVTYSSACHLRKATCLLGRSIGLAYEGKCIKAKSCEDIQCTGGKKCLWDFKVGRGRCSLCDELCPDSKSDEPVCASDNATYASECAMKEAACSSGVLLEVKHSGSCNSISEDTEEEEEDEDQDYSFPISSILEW
The target of assay [6] is Fibroblast growth factor 2 (Homo sapiens) (UniProt P09038). Nature of the assay: basic fibroblast growth factor binding to printed compounds – biochemical, small-molecule microarray, 635/667 nm fluorescence, primary screen (AID 1133). To be noted: FGF2, fluorescence 635/667, higher = more signal.
Sequence of Fibroblast growth factor 2 (Homo sapiens) (P09038 whole entry, looked up): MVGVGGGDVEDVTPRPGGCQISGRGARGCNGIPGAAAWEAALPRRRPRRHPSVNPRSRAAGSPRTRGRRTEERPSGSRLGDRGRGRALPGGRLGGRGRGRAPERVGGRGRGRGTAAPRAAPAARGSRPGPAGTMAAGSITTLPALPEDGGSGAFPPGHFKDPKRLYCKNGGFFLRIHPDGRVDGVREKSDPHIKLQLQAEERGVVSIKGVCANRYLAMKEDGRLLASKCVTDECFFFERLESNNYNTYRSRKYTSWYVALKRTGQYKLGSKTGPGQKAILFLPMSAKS
The nature of assay [7]: JC-1 mitochondrial potential readout, lung cancer cells – cell-based, A549, JC-1 fluorescence, basal, 24 h, 100 nL, profiling panel (AID 1138).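 Further: A549 lung adenocarcinoma cells under basal conditions with no added stimulus; test concentration not given here.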 The conditions noted are these: higher = more signal.
In assay [8] the test system is Lefty1. Nature of the assay: Lefty1 protein binding to printed compounds – biochemical, small-molecule microarray, 635/667 nm fluorescence, primary screen (AID 1139). To be noted: fluorescence 635/667, higher = more signal.
Assay [9] deals with wheat germ agglutinin (Triticum aestivum), Alexa647-labelled. Nature of the assay: Alexa647-WGA lectin binding to printed small molecules – biochemical, small-molecule microarray, 635/667 nm fluorescence, artefact control for SMM control-protein annotation, profiling panel (AID 1140).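 Further: score merges 667 nm feature emission with signal to noise over triplicate slides.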 The conditions noted are these: WGA-A647 binding, 635 nm fluorescence, higher = more signal.
The target of assay [10] is Luciferin 4-monooxygenase (Photinus pyralis) (UniProt P08659). Kind of assay: inhibition of purified Photinus pyralis luciferase – biochemical, luminescence, purified enzyme, 2006 set, primary screen (AID 1141).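 Further: cell-free assay with purified firefly luciferase at 100 ng per well in PBS; test concentration not given here.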 The conditions noted are these: purified firefly luciferase, SteadyGlo luminescence, 30 min; higher = more signal, called active from +8 up or from −8 down.
Sequence of Luciferin 4-monooxygenase (Photinus pyralis) (P08659 whole entry, looked up): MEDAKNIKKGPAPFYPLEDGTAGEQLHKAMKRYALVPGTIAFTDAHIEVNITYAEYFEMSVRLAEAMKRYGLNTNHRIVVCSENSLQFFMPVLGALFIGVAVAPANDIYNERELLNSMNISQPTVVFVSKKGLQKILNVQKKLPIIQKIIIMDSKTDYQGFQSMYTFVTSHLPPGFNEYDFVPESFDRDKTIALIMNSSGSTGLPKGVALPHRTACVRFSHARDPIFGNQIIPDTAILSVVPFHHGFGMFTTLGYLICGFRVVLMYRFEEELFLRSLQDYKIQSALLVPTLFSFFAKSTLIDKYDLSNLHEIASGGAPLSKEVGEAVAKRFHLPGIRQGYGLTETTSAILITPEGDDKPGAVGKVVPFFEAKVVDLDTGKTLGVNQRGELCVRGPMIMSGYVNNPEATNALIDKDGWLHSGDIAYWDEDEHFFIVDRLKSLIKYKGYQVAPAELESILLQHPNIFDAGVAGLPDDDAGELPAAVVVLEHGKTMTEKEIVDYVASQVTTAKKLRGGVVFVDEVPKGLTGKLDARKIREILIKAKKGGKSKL

Activity calls are given as the source filed them.

Sequence of Focal adhesion kinase 1 (Homo sapiens) (Q05397 whole entry, looked up): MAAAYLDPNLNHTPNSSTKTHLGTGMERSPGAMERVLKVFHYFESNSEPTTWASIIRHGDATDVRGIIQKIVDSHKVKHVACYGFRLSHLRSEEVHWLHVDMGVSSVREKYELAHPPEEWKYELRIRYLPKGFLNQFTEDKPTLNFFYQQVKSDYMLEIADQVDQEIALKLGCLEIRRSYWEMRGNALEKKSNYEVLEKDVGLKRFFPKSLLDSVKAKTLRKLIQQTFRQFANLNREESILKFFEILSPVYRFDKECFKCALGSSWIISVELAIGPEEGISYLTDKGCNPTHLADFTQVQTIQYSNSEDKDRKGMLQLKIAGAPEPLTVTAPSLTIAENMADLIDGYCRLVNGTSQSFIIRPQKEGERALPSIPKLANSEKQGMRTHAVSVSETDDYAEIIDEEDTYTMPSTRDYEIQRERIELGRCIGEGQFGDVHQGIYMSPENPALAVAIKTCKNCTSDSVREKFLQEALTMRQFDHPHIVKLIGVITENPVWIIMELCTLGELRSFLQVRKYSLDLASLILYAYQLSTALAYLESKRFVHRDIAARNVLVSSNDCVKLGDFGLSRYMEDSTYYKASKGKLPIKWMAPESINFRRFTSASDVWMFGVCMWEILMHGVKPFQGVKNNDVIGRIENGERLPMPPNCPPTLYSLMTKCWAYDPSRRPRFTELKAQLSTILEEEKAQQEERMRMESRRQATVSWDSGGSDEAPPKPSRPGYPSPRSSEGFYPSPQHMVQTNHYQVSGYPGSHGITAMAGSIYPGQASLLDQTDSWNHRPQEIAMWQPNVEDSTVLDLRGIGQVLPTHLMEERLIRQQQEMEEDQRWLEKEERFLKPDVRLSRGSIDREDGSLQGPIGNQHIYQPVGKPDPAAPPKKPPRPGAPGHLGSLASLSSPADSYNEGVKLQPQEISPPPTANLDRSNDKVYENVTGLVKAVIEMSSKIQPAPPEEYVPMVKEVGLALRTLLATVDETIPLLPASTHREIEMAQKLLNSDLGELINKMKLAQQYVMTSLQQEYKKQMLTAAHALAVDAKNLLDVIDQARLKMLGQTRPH

On to `CCCC=C(CCC)[C@@H](NS(=O)(=O)c1ccc(C(F)(F)F)cc1)c1ccccc1`, for which the composite z-score in [1] was 0.294; in [2] it was 0.887; in assay [3], 0.672; in assay [4], 0.698; in assay [5] it was 0.225; in [6], -0.148. Moreover, the results for the composite z-score in assay [8] and in assay [9] were -0.141 and 0.663, respectively. The z-score was -2.69 in assay [7] and 2.72 (inactive) in assay [10].

For the compound `COCC(=C=CC[C@H](O)c1ccc(CO)o1)CCO`, the composite z-score in assay [1] is 1.28; in [2], 0.58; in assay [3], 0.646; in assay [4], 0.501; in assay [5], 1.3; in assay [6], 1.14. Further, the composite z-score in [8] stood at 0.915; in assay [9] it was 0.277. Also, the z-score was 0.0889 in assay [7] and -0.561 (inactive) in assay [10].

For `CC1CC/C=C\[C@H]2OC34C=CCN(C(C)C)C(=O)[C@H]3N(CCO)C(=O)[C@@H]4C2C(=O)O1` (stereo not given in full), the composite z-score in assay [1] is -0.567; in assay [2] it was -0.724; in assay [3], -0.301; in [4], -1.41; in [5] it was -1.27; in [6], -1.03. Besides, the composite z-score in [8] was -0.445; in assay [9] it was -0.748. The values for the z-score in assay [7] and in [10] were 0.193 and -0.886 (inactive), respectively.

With `CC(C)N1CC=CC23O[C@@H]4C=CCCOC(=O)C4[C@H]2C(=O)N(CCCO)[C@@H]3C1=O` (stereo not given in full), the composite z-score in assay [1] is 0.939; in [2], -0.0707; in assay [3], 0.248; in assay [4], -1.09; in assay [5] it was -0.0801; in assay [6], -0.565. Besides, the composite z-score was -0.0004 in [8] and -0.467 in assay [9]. For the same compound, the results for the z-score in assay [7] and in assay [10] were -1.31 and 0.0763 (inactive), respectively.

As for `COCCOC(=O)N1C(=O)[C@@]2(c3cc(C#CCCO)ccc31)[C@H](C(=O)Nc1nc3ccccc3s1)[C@H]1C(=O)O[C@H](c3ccccc3)[C@H](c3ccccc3)N1[C@@H]2c1ccc(O)cc1`, the composite z-score in assay [1] is 2.54; in [2] it was 1.24; in assay [3] it was 0.978; in assay [4], 0.919; in assay [5] it was 1.38; in assay [6], 1.28. Further, the figures for the composite z-score in assay [8] and in assay [9] were 1.05 and 0.777, respectively. For the same compound, the z-score in [7] is -0.137; in assay [10], 0.57 (inactive).

`C=C[C@@H](CO)N(Cc1ccc(OC)cc1)S(=O)(=O)c1ccc(Br)cc1`: the composite z-score in assay [1] is 1.53; in assay [2], 0.687; in [3] it was 0.188; in assay [4] it was -0.0952; in [5], 0.351; in assay [6], 0.965. The figures for the composite z-score in assay [8] and in [9] were -0.327 and 0.316, respectively. Moreover, the z-score in assay [7] is 0.739; in assay [10], 0.356 (inactive).

With `Cc1ccccc1C(O)C1C=CC2C(=O)NC(=O)C2N1Nc1ccccn1` (stereo not given), the composite z-score was 0.744 in assay [1]; 0.108 in assay [2]; 0.0312 in [3]; 0.693 in [4]; -0.145 in assay [5]; -0.227 in assay [6]. Moreover, the figures for the composite z-score in assay [8] and in assay [9] were -0.0955 and 0.159, respectively. In addition, the z-score in assay [7] was 0.0755; in [10], -0.792 (inactive).

Regarding `COc1cc2c(cc1O)C(c1ccc(CN3CCCC3)cc1)N(Cc1cc3c(cc1Br)OCO3)CC2` (stereo not given), the composite z-score in assay [1] is -0.381; in assay [2] it was -0.367; in assay [3], 0.171; in [4], 0.516; in assay [5], 0.0395; in assay [6] it was -0.73. Further, the composite z-score in assay [8] is -0.268; in assay [9], 0.688. The results for the z-score in [7] and in assay [10] were 1.11 and -1.37 (inactive), respectively.

For the compound `[N-]=[N+]=NCc1ccccc1C[C@@]1(C(N)=O)N=C(c2ccc(OCCCO)cc2)O[C@@H]1c1ccccc1`, the composite z-score is 2.4 in assay [1]; 1.03 in [2]; 0.572 in assay [3]; 0.67 in [4]; 0.367 in [5]; -0.457 in assay [6]. Besides, the figures for the composite z-score in [8] and in assay [9] were -0.642 and 1.3, respectively. Further, the z-score in [7] was 0.078; in assay [10], -0.857 (inactive).

With `CC(C)N1C(=O)C[C@@](C(=O)O)(c2ccc([N+](=O)[O-])cc2)[C@H]1c1ccc(CO)cc1`, the composite z-score in [1] was 0.0886; in [2] it was -0.619; in assay [3], -0.0404; in assay [4], -1.14; in [5] it was -0.82; in assay [6] it was -0.798. Besides, the composite z-score in assay [8] was -1.12; in assay [9], -0.76. Further, the values for the z-score in [7] and in assay [10] were 0.993 and -1.03 (inactive), respectively.

For the compound `CCOC(=O)C[C@H]1[C@H](OC(=O)c2ccc(C(=O)c3ccccc3)cc2)[C@@H](NC(=O)c2ccc(-c3ccccc3)cc2)c2cc(OCCCO)ccc2N1C(=O)Cc1ccc(OC)cc1`, the composite z-score is 0.0658 in assay [1]; 0.556 in assay [2]; 0.0784 in assay [3]; 0.544 in assay [4]; 0.51 in assay [5]; -0.205 in [6]. For the same compound, the composite z-score stood at 0.374 in assay [8] and 0.223 in assay [9]. For the same compound, the z-score in assay [7] is 0.967; in [10], 0.408 (inactive).

For `COc1cc(NN2C(C(O)c3ccco3)C=CC3C(=O)N(C)C(=O)C32)cc(OC)c1OC` (stereo not given), the composite z-score in [1] was 1.04; in assay [2], 0.388; in assay [3] it was -0.422; in assay [4], 0.127; in assay [5], -0.0496; in assay [6], 0.127. Further, the composite z-score in [8] stood at 0.0051; in assay [9] it was 0.793. The values for the z-score in assay [7] and in assay [10] were 0.629 and -0.249 (inactive), respectively.

Consider `O=C1N(Cc2ccccc2)c2ccccc2C[C@]12N=C(c1ccc(OCCCO)cc1)O[C@@H]2c1ccccc1`, for which the composite z-score is 1.1 in assay [1]; 1.03 in assay [2]; 1.7 in [3]; 0.529 in [4]; 1.1 in assay [5]; 1.36 in [6]. Further, the composite z-score in assay [8] is 0.492; in [9], 0.186. Also, the z-score in [7] was -0.911; in assay [10], -1.74 (inactive).

Values taken from PubChem BioAssay.
